# HTT ATP protect: qHTS Multiplex Assay to Identify Dual Action Probes in a Cell Model of Huntington: Cytoprotection (ATP); hit rate 0.14% among 230,000; Potency, µM (titrated, usually from 56.4 µM), most hits filed as activators; PC12 HTT-Q103 induced, cytoprotection, ATP luminescence, 40 h; AID 1471, 2008; active means well fitted curve in the direction sought with a large enough effect; inconclusive means small, poorly fitted or top-dose-only effect, or another doubt; inactive means no such curve, though single readings can be large; an effect the other way counts as inactive or inconclusive; further: nearly all actives have a fitted effect of over 45% in size
#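 Compounds added alongside 100 nM tebufenozide, which induces toxic Q103 huntingtin exon 1-GFP in stable PC12 cells; surviving cells quantified by luminescent ATP measurement. Medium: phenol red-free DMEM, 5% equine and 5% calf serum.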
# HPGD inh: qHTS Assay for Inhibitors of HPGD (15-Hydroxyprostaglandin Dehydrogenase); 15-hydroxyprostaglandin dehydrogenase [NAD(+)] (Homo sapiens), P15428; purified HPGD, NADH fluorescence kinetic, PGE2 substrate; Potency, µM, most hits filed as inhibitors; hit rate 4.3% among 150,000
#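 20 nM HPGD preincubated 15 min at room temperature with compound in 50 mM Tris-HCl pH 8, 0.01% Tween 20. Started with 1 mM NAD+ and 30 uM prostaglandin E2; NADH fluorescence (360/450 nm) read 5 times over 30-s intervals, last minus first.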
# ALDH1A1 block: qHTS Assay for Inhibitors of Aldehyde Dehydrogenase 1 (ALDH1A1) | Aldehyde dehydrogenase 1A1 (Homo sapiens), P00352 | Purified ALDH1A1, NADH fluorescence, propionaldehyde substrate | Potency, µM (series often up to 75.3 µM), most hits filed as inhibitors | hit rate 7.3% among 220,000 | AID 1030, 2008
# Target sequence (P00352 whole entry, looked up): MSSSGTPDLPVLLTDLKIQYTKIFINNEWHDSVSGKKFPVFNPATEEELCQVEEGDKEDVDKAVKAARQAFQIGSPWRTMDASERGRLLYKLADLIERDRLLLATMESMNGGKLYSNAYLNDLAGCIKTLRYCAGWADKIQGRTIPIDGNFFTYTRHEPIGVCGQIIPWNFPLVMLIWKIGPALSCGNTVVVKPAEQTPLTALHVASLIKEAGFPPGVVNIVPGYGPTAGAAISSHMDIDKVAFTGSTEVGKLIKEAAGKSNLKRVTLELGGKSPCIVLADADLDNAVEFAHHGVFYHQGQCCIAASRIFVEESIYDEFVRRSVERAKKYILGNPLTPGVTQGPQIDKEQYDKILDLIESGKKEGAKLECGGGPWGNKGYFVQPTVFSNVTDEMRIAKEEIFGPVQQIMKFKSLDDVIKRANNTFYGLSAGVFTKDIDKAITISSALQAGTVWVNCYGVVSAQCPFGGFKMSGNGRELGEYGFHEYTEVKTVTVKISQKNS
# Lamin A splicing: qHTS Assay for Modulators of Lamin A Splicing; Potency, µM (top dose mostly 46.1 µM), most hits filed as inhibitors; HeLa LMNA splicing GFP/RFP minigene ratio, 48 h; hit rate 0.01% among 200,000; active means well fitted inhibition curve with a large enough effect in the signal ratio, with a control signal flat, not every such curve was filed as active; inconclusive means small, poorly fitted or top-dose-only effect, or effect the other way, or a change in a side signal; the % refers to the signal ratio
#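 S3 HeLa stable clones carrying a lamin A-EGFP splicing minigene plus DsRed2 were seeded at 600 cells/well in Opti-MEM with 2% FBS, pin-dosed and incubated 48 h at 37°C. Acumen cytometry (488 nm) gave the GFP/RFP total-intensity ratio.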
# HTT aggregate: qHTS Multiplex Assay to Identify Dual Action Probes in a Cell Model of Huntington: Aggregate Formation (GFP); PC12 HttQ103-GFP aggregates, Acumen cytometry, 40 h; Potency, µM (top dose mostly 46.1 µM), usual class: inhibitors; hit rate 1.1% among 220,000; active means well fitted curve in the direction sought with a large enough effect; inconclusive means small, poorly fitted or top-dose-only effect, or another doubt; inactive means no such curve, though single readings can be large; an effect the other way counts as inactive or inconclusive; further: nearly all actives have a fitted effect of over 60% in size
#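 PC12 cells with ecdysone-inducible HTT exon1 Q103-GFP, induced by 100 nM tebufenozide, given compounds in a concentration series. GFP aggregates (1–25 um, 6 SD above background) counted in lysates by laser-scanning cytometry, 488 nm excitation.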
# JMJD2E inh: qHTS Assay for Inhibitors of Human Jumonji Domain Containing 2E (JMJD2E). hit rate 1.6% among 230,000. Lysine-specific demethylase 4E (Homo sapiens), B2RXH2. AID 2147, 2009. Potency, µM (titrated, usually from 57.1 µM), most hits filed as inhibitors. JMJD2E catalytic domain, FDH-coupled NADH fluorescence (FDH is formaldehyde dehydrogenase); further: nearly all actives have a fitted effect of over 50% in size
# Hits are given with their value; 0 = inactive; ? = inconclusive; - = no result given; [ ] = another dose, or the depositor's remark. Hits are enriched below; roughly 9.2% of the tested compounds scored in any of these assays. Unless noted, the call rests on the fitted dose curve; in most records, active means well fitted inhibition curve with a large enough effect (not every such curve was filed as active); inconclusive means small, poorly fitted or top-dose-only effect, or another doubt; inactive means no such curve, though single readings can be large or run the other way.
SMILES,HTT ATP protect,HPGD inh,ALDH1A1 block,Lamin A splicing,HTT aggregate,JMJD2E inh
O=C(CN(Cc1cccs1)C(=O)CNS(=O)(=O)c1ccccc1)NCc1ccco1,0[10 µM],0,20µM,0,0,0
NS(=O)(=O)c1ccc(CCNC(=O)/C=C/c2ccccc2[N+](=O)[O-])cc1,0,-,0,-,0,0
Cc1c(C(=O)OCC(=O)NCc2ccc3c(c2)OCO3)cccc1[N+](=O)[O-],0[0.074 µM],0,7.9µM,0,0,0
CCCCn1nnc(NC(=S)NC(=O)c2ccc(-c3cccc(Cl)c3Cl)o2)n1,0[10 µM],-,3.5µM,0,0,0
CC(C)CCN(C(=O)Cc1ccc(Cl)c(Cl)c1)c1c(N)n(Cc2ccccc2)c(=O)[nH]c1=O,0,-,0,?,?,0
CCOC(=O)c1cccc(NS(=O)(=O)c2cc3c(cc2C)NC(=O)CO3)c1,-,-,-,0,-,-
NCCC[C@@H](CC(=O)N[C@@H]1CCCC[C@H]1C(=O)N[C@H](CC(=O)N[C@@H](CCC(=O)O)CC(=O)O)Cc1c[nH]c2ccccc12)NC(=O)C[C@H](Cc1ccccc1)NC(=O)[C@@H]1CCCC[C@H]1N,0[1.9 µM],0,0,-,-,0
CNc1ncnc(Sc2nc(N)nc3nc[nH]c23)c1[N+](=O)[O-],0[10 µM],0,0[13.5 µM],-,-,-
CCCC1=[N+](CC)CCn2c(C)ccc21,0[10 µM],0,0,0,11µM,0
Cc1ccc(NC(=O)c2cc(C)n(-c3ccccc3)c2C)cc1,0[10 µM],20µM,?,?,?,0
COc1cc(CNn2c(C)n[nH]c2=S)cc(Cl)c1OCc1ccccc1,0,15.8µM,28.2µM,?,0,0
C/C(Cn1nnc([N+](=O)[O-])n1)=N\NC(=O)c1ccc(Cl)c(Cl)c1,0,0,28.2µM,?,?,0
CCOc1ccc(C(=S)N2CCOCC2)cc1OCC,0,?,?,0,0[1.84 µM],0
CCOC(=O)c1sc2nc(NC(=O)C3CC3)sc2c1C,0,?,?,0,0,?
O=C(CCN1C(=O)C2C3C=CC(C3)C2C1=O)N1CCN(c2ccc([N+](=O)[O-])cc2)CC1 (stereo not drawn),0,-,6.3µM,-,0,0
N#CCCN(C(=O)CO/N=C/c1cccc([N+](=O)[O-])c1)c1ccccc1,0,-,25.1µM,?,0,0
CN(CCC#N)C(=O)CSc1nnc(-c2ccco2)n1N,0,-,0,0,0,0
COc1cc(N2CCCC2)c(OC)cc1/C=c1/sc2nc3ccccc3n2c1=O,0,0,15.8µM,0,0,0
COC(=O)NC(c1ccco1)[C@@]1(C(=O)OC)CCCC1=O (stereo partly drawn),0[10 µM],-,0[13.5 µM],-,-,-
CC(=O)N1CCOc2cc(S(=O)(=O)NCc3ccc(C)cc3)c(Cl)cc21,-,-,-,0,-,-
O=C(NCC1CCCO1)c1ccc2c(c1)C(=O)N(C1CCCCC1)C2=O (stereo not drawn),0,0,8.91µM,0,0,0
COc1cccc(/C=C2\C(=O)N(c3cccc(C)c3)C(=O)c3ccccc32)c1,0[10 µM],3.98µM,?,0,0,0
Cn1cccc1C(=O)N1CCC2(CCN(C(=O)Nc3ccccc3)CC2)CC1,?,0,0,-,-,-
CCC(C)Nc1nnnc2c1sc1nc3c(cc12)COC(C)(C)C3 (stereo not drawn),0,-,10µM,?,0,?
CC(=O)Nc1ccc(C2NC(C(=O)O)CCC2C)cc1 (stereo not drawn),0[10 µM],-,0[13.5 µM],-,-,-
SMILES,HTT ATP protect,HPGD inh,ALDH1A1 block,Lamin A splicing,HTT aggregate,JMJD2E inh
CCN(C(C)=O)c1ccc(Oc2nc(OC)cc(OC)n2)cc1,0,-,0,-,0,0
O=C(NCc1cccc(Cl)c1)C1CCCN(c2nn3cc(-c4ccc(F)cc4)nc3s2)C1 (stereo not drawn),-,-,-,0,-,-
O=C(CCNS(=O)(=O)c1cccc2nonc12)NCCc1ccc(Cl)cc1,0,0,20µM,0,0,0
CCn1c(SCC(=O)OC2CCCCC2)nc2ccccc2c1=O,0[10 µM],0,?,0,0.63µM,0
CC1(C)Cc2nc(Cl)c(C(N)=O)cc2CO1,0[10 µM],-,-,-,0[9.22 µM],0
Cc1ccc(S(=O)(=O)N[C@H]2COC(=O)C/C=C\[C@@H](C)[C@H](NS(=O)(=O)c3ccc(C)cc3)COC(=O)[C@H](C)NC(=O)C/C=C\[C@H]2C)cc1,0[10 µM],-,0[13.5 µM],-,-,-
COc1ccccc1CCn1c(=O)cnc2cncnc21,0,-,1.41µM,?,-,-

# Screening data deposited in PubChem by National Center for Advancing Translational Sciences (NCATS).
